Measured values published in paper PMC6602471.
The full ranking holds about 1,300 sequences; the median of “log fluorescence intensity” is about 8.3, and the highest 2% start at about 12. This is one part of a sample in which the highest values are shown more often than they occur.

Each sequence was assayed against T1, ETS1 (Homo sapiens, UniProt P14921 1-441) (assay: custom PBM; custom protein-binding microarray; buffer, salt, pH and temperature not stated; high values mean tight binding). Settings: dsDNA, one strand shown.
T1 sequence: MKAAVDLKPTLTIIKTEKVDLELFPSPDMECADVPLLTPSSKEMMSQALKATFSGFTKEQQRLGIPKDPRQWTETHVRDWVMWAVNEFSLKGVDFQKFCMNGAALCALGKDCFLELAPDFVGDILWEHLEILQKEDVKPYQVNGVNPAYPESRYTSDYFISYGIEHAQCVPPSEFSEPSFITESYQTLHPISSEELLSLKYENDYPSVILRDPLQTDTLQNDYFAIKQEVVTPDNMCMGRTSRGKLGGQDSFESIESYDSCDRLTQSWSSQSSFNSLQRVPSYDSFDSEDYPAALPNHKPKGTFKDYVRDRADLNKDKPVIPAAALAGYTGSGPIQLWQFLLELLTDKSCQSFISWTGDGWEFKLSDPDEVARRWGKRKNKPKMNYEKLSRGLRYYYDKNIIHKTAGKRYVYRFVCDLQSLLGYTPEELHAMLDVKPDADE
“GCTGCTGCGGTGCATACCCCACCGGATGTGACCCGGGTCTTGATTCGCTTGACGCTGCTG” was tested, and the binding signal was 10.2 log fluorescence intensity. For “GGAAAAAGCCCCAGGGTAACACCGGAAGTGGGCTTAGTCTTGATTCGCTTGACGCTGCTG”, the binding signal was 12.1 log fluorescence intensity. “GCTGCTGCGGTGCATACCCCAGCGGATGTGACCCCGGTCTTGATTCGCTTGACGCTGCTG” was tested, and the binding signal was 8.5 log fluorescence intensity. In the case of “GGAAAAAGGCCCAGGGTAACACCGGAAATGGGCTTAGTCTTGATTCGCTTGACGCTGCTG”, the binding signal is reported as 11.5 log fluorescence intensity. For “GAGCATAGGACTTCTTCCCTGAAGCAATTGATAACCGTCTTGATTCGCTTGACGCTGCTG”, the binding signal was 8.32 log fluorescence intensity. With “TCCGGCTACCAGCTCCACCCACTTCAGGCCTTGTAGGTCTTGATTCGCTTGACGCTGCTG” the binding signal was 8.36 log fluorescence intensity. “GGATAAAGGCCCAGGGTAACACCGGAAGTGGGCTTAGTCTTGATTCGCTTGACGCTGCTG” was tested, and the binding signal was 11.9 log fluorescence intensity. For “ACTGCTGCGGTGCATACCCCACCGGATGTGACCCCGGTCTTGATTCGCTTGACGCTGCTG”, the binding signal was 10.4 log fluorescence intensity. For “GGAAAAAGGCCCAAGGTAACACCGGAAGTGGGCTTAGTCTTGATTCGCTTGACGCTGCTG”, the binding signal was 12.1 log fluorescence intensity. “CGGAAGTGTCGTAAACGTCGGACATCCGGTTCTTCTGTCTTGATTCGCTTGACGCTGCTG” was tested, and the binding signal was 12.6 log fluorescence intensity. In the case of “CGGAAGTGTCGTAAACGTCGGATATCCGGTTCTCCTGTCTTGATTCGCTTGACGCTGCTG”, the binding signal is reported as 11.8 log fluorescence intensity. With “TGGAAGTGTCGTAAACGTCGGATATCCGGTTCTTCTGTCTTGATTCGCTTGACGCTGCTG” the binding signal was 11.9 log fluorescence intensity. For “CGGAAGTGTCGCAAACGTCGGATATCCGGTTCTTCTGTCTTGATTCGCTTGACGCTGCTG”, the binding signal was 12 log fluorescence intensity. In the case of “TAAAGGGAAGACGGTAGTGGTAGTTCCGGGTATTAAGTCTTGATTCGCTTGACGCTGCTG”, the binding signal is reported as 8.7 log fluorescence intensity. “GCTGCTGCGGTGCATACCCCACCGGATGTGACCCAGGTCTTGATTCGCTTGACGCTGCTG” was tested, and the binding signal was 10.3 log fluorescence intensity. With “TAAAGGCAAGACGGTTGTGGTAGTTCCGGGTATTAAGTCTTGATTCGCTTGACGCTGCTG” the binding signal was 8.32 log fluorescence intensity. “TAAAGGGAAGAAGGTTGTGGTAGTTCCGGGTATTAAGTCTTGATTCGCTTGACGCTGCTG” was tested, and the binding signal was 8.45 log fluorescence intensity. For “GCTGCTGCGGTGCATACCCCACCGGACGTGACCCCGGTCTTGATTCGCTTGACGCTGCTG”, the binding signal was 8.55 log fluorescence intensity. With “GCAAAAAGGCCCAGGGTAACACCGGAAGTGGGCTTAGTCTTGATTCGCTTGACGCTGCTG” the binding signal was 11.9 log fluorescence intensity. In the case of “CGGAAGTGTCGAAAACGTCGGATATCCGGTTCTTCTGTCTTGATTCGCTTGACGCTGCTG”, the binding signal is reported as 12 log fluorescence intensity. “GATTAATTTCCGCCCTTATTCGCACGTGCCATAACAGTCTTGATTCGCTTGACGCTGCTG” was tested, and the binding signal was 13.9 log fluorescence intensity. In the case of “GGAAACAGGCCCAGGGTAACACCGGAAGTGGGCTTAGTCTTGATTCGCTTGACGCTGCTG”, the binding signal is reported as 11.8 log fluorescence intensity. In the case of “GATTAATTTCTGCCCTTATTCGCACGTGCCGTAACAGTCTTGATTCGCTTGACGCTGCTG”, the binding signal is reported as 8.34 log fluorescence intensity. “GATTAATTTCTGCCCTTATTCGAACGTGCCATAACAGTCTTGATTCGCTTGACGCTGCTG” was tested, and the binding signal was 8.42 log fluorescence intensity. With “GGAAAACGGCCCAGGGTAACACCGGAAGTGGGCTTAGTCTTGATTCGCTTGACGCTGCTG” the binding signal was 12 log fluorescence intensity. In the case of “GGAAAAAGGGCCAGGGTAACACCGGAAGTGGGCTTAGTCTTGATTCGCTTGACGCTGCTG”, the binding signal is reported as 12 log fluorescence intensity. For “CGGAAGAGTCGTAAACGTCGGATATCCGGTTCTTCTGTCTTGATTCGCTTGACGCTGCTG”, the binding signal was 11.8 log fluorescence intensity. For “CGGAAGTGTCGTAAGCGTCGGATATCCGGTTCTTCTGTCTTGATTCGCTTGACGCTGCTG”, the binding signal was 11.7 log fluorescence intensity. “CGGAAGTGTCGTAAACGACGGATATCCGGTTCTTCTGTCTTGATTCGCTTGACGCTGCTG” was tested, and the binding signal was 12.4 log fluorescence intensity. With “GATTAATTCCTGCCCTTATTCGCACGTGCCATAACAGTCTTGATTCGCTTGACGCTGCTG” the binding signal was 10.3 log fluorescence intensity. “GGAAAAAGGCCCAGGGCAACACCGGAAGTGGGCTTAGTCTTGATTCGCTTGACGCTGCTG” was tested, and the binding signal was 12.2 log fluorescence intensity. With “CGGAAGCGTCGTAAACGTCGGATATCCGGTTCTTCTGTCTTGATTCGCTTGACGCTGCTG” the binding signal was 11.8 log fluorescence intensity. For “CAGCATCGGACTTCTTCCCTGAAGCAATTGATAACCGTCTTGATTCGCTTGACGCTGCTG”, the binding signal was 8.4 log fluorescence intensity. With “GGAAAAAGGCCCAGGGTAACACCGGAAGTGGGCTTCGTCTTGATTCGCTTGACGCTGCTG” the binding signal was 12.1 log fluorescence intensity. For “GGAACAAGGCCCAGGGTAACACCGGAAGTGGGCTTAGTCTTGATTCGCTTGACGCTGCTG”, the binding signal was 11.9 log fluorescence intensity. With “TAAAGGGAAGACGGCTGTGGTAGTTCCGGGTATTAAGTCTTGATTCGCTTGACGCTGCTG” the binding signal was 8.35 log fluorescence intensity. “CGGAAGTGTCGTAAACTTCGGATATCCGGTTCTTCTGTCTTGATTCGCTTGACGCTGCTG” was tested, and the binding signal was 11.9 log fluorescence intensity. In the case of “CGGAAGTGTCGTAAACGTCGGATATCCGGTTCTGCTGTCTTGATTCGCTTGACGCTGCTG”, the binding signal is reported as 11.8 log fluorescence intensity. For “GCTGCTGCGGTGCGTACCCCACCGGATGTGACCCCGGTCTTGATTCGCTTGACGCTGCTG”, the binding signal was 9.93 log fluorescence intensity. For “GGAAAAAGGCCCAGGGTAAGACCGGAAGTGGGCTTAGTCTTGATTCGCTTGACGCTGCTG”, the binding signal was 12 log fluorescence intensity. In the case of “CGGAAGTGTCGTAAACGTCGGATATCGGGTTCTTCTGTCTTGATTCGCTTGACGCTGCTG”, the binding signal is reported as 8.65 log fluorescence intensity. With “GGAAAAAGGCCCAGGGTAACACGGGAAGTGGGCTTAGTCTTGATTCGCTTGACGCTGCTG” the binding signal was 8.49 log fluorescence intensity. With “GGAAAAAGGCCCAGCGTAACACCGGAAGTGGGCTTAGTCTTGATTCGCTTGACGCTGCTG” the binding signal was 11.9 log fluorescence intensity. In the case of “CTGGGACTTGACCCGACTCTGCCACGTGGGTCGTTTGTCTTGATTCGCTTGACGCTGCTG”, the binding signal is reported as 8.49 log fluorescence intensity. In the case of “GTCTATAGGATCCCATCCAACACACGTGTTAAAATGGTCTTGATTCGCTTGACGCTGCTG”, the binding signal is reported as 8.42 log fluorescence intensity. “CGGAAGTGTCGTAAACGTCGGATGTCCGGTTCTTCTGTCTTGATTCGCTTGACGCTGCTG” was tested, and the binding signal was 9.65 log fluorescence intensity. For “CGGAAGTGTCGTAAACGTCGGATTTCCGGTTCTTCTGTCTTGATTCGCTTGACGCTGCTG”, the binding signal was 12.5 log fluorescence intensity. For “GGAAAAAGGCCCAGGGTAACACCGGAAGTGGGCATAGTCTTGATTCGCTTGACGCTGCTG”, the binding signal was 12 log fluorescence intensity. In the case of “CACAATTTTTACAGTAGTGTAGCACGCGTAACTCCTGTCTTGATTCGCTTGACGCTGCTG”, the binding signal is reported as 8.33 log fluorescence intensity. With “CGGAAGTGTCGTAAACGTCGGATACCCGGTTCTTCTGTCTTGATTCGCTTGACGCTGCTG” the binding signal was 8.31 log fluorescence intensity. With “GCTGCTGCGGTGCATACCCCACCGGAAGTGACCCCGGTCTTGATTCGCTTGACGCTGCTG” the binding signal was 11 log fluorescence intensity. In the case of “GGAAAAAGGCCTAGGGTAACACCGGAAGTGGGCTTAGTCTTGATTCGCTTGACGCTGCTG”, the binding signal is reported as 12.1 log fluorescence intensity. For “TAAAGGGAAGACGGTTGTGGGAGTTCCGGGTATTAAGTCTTGATTCGCTTGACGCTGCTG”, the binding signal was 8.37 log fluorescence intensity. For “GGAAAAAGGCCCAGGTTAACACCGGAAGTGGGCTTAGTCTTGATTCGCTTGACGCTGCTG”, the binding signal was 12 log fluorescence intensity.
